Screening results deposited in PubChem BioAssay by National Center for Advancing Translational Sciences (NCATS).
Giardia kill = Small Molecules that selectively kill Giardia lamblia: qHTS; activity change, % at 7.66 µM, hits read low; AID 540267, 2011; 0.15% of 340,000 active; Giardia lamblia trophozoite viability; in the data active = activity change below about -80%; inconclusive = between about -30% and that limit;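 note: parasites exposed to compound for two days anaerobically before the ATP read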
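Giardia trophozoites, 100 cells per well, were exposed to compounds for 48 hrs at 37 deg C under anaerobic conditions; viability was then read as ATP content by bioluminescence after 15-30 min at room temperature.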
ELG1 repair inh = qHTS screen for small molecules that inhibit ELG1-dependent DNA repair in human embryonic kidney (HEK293T) cells expressing luciferase-tagged ELG1; HEK293T ELG1-luciferase reporter, luminescence, 16 h; DNA damage induced by 5-fluorouridine; Potency, µM (highest dose often 46.1 µM), for inactives: at the top dose activity change, negative = inhibition, hits mostly inhibitors; 2.3% of 330,000 active; note: potency is the fitted concentration of half-maximal effect; nearly all actives have a fitted effect of over 55% in size
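Step one: seed 2,000 cells per well. Step two: pin-transfer compound or DMSO alongside 5-fluorouridine. Step three: incubate 16 hr, 37 °C, 5% CO2. Step four: add ONE-Glo, wait 30 min, read luminescence.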
IL1B secr inh = qHTS for Inhibitors of Inflammasome Signaling: IL-1-beta AlphaLISA Primary Screen; activity change, % at 57.5 µM; 4.7% of 360,000 active; THP-1 LPS/ATP IL-1B secretion, AlphaLISA, 16 h; hits give low values; in the data active = activity change below about -50%; inconclusive = mostly about -30% to -49%
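THP-1 cells pretreated 1 hr with compounds (up to 57.5 uM final), then stimulated with LPS (250 ng/mL final) plus ATP (1.25 mM final); secreted IL-1B measured by AlphaLISA after 16 hr, decreased signal indicating inhibition.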
TDP1 cell noCPT = qHTS for Inhibitors of human tyrosyl-DNA phosphodiesterase 1 (TDP1): qHTS in cells in absence of CPT; 15% of 420,000 active; Potency, µM (highest dose often 46.2 µM), inactives show top-dose activity change, negative = growth inhibition, most hits filed as inhibitors; DT40 Tdp1-/- hTDP1 cells, no CPT, ATP luminescence, 48 h; note: potency is the fitted concentration of half-maximal effect; nearly all actives have a fitted effect of over 55% in size
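A cellular qHTS used chicken DT40 cells lacking endogenous Tdp1 but carrying stably transfected human TDP1. Compounds were applied without camptothecin, and cell growth kinetics were judged by ATP-dependent luminescence after ≥48 hr.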
DT40 TDP1 CPT = qHTS for Inhibitors of human tyrosyl-DNA phosphodiesterase 1 (TDP1): qHTS in cells in presence of CPT. chicken DT40 Tdp1-/-;hTDP1 cells + 20 nM CPT, ATP luminescence, 48 h. 12% of 420,000 active. Potency, µM (titrated, usually from 46.2 µM), without a hit: at the highest dose activity change, negative = growth inhibition, most hits filed as inhibitors; note: potency is the fitted concentration of half-maximal effect; nearly all actives have a fitted effect of over 55% in size
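Chicken DT40 Tdp1-/- cells complemented with human TDP1, 400 cells/well, exposed to compounds plus 20 nM camptothecin for at least 48 h at 37 C; viability read as ATP content by CellTiter-Glo luminescence.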
TDP1 inh = qHTS Assay for Inhibitors of Tyrosyl-DNA Phosphodiesterase (TDP1) | 0.28% of 350,000 active | Tyrosyl-DNA phosphodiesterase 1 (Homo sapiens), Q9NUW8 | recombinant TDP1, AlphaScreen DNA substrate cleavage | Potency, µM (top dose mostly 130 µM), for the others: top-dose activity change, negative = inhibition, actives largely listed as inhibitors; note: potency is the fitted concentration of half-maximal effect; nearly all actives have a fitted effect of over 40% in size
Target sequence (Q9NUW8 whole entry, looked up): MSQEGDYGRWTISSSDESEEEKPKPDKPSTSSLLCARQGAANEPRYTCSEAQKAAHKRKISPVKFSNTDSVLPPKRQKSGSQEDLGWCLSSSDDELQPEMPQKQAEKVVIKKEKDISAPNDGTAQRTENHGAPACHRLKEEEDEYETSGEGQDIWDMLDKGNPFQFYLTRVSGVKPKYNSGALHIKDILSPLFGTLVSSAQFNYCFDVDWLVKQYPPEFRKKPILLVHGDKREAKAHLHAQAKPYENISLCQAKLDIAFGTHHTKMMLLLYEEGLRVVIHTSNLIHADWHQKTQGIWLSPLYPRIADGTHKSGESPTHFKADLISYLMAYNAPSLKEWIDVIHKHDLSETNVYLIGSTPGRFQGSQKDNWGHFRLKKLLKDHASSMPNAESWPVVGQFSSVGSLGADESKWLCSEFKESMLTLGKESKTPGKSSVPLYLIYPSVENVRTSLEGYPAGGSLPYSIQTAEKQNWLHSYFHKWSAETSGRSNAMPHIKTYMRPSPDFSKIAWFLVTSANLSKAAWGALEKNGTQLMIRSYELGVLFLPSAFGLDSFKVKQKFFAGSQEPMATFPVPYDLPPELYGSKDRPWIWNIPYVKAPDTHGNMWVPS
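Tdp1 1 nM final; 15 min RT w/ cpd; substrate 15 nM, 5 min; beads 10 ug/ml, 10 min; AlphaScreen read. Neg ctrl: no enzyme.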
* = called active by the depositor; ? = inconclusive; . = no result given; [ ] = another dose, or the depositor's remark. Rows were chosen to be rich in hits. Some 19% of all compounds tested hit in one or more screens of this group. Unless noted, calls come from the whole dose curve; as a rule, active = well fitted curve in the direction sought with a large enough effect; inconclusive = small, poorly fitted or top-dose-only effect, or another doubt; inactive = no such curve, though single readings can be large; an effect the other way counts as inactive or inconclusive. % is set by controls: 0 for no effect and ±100 for the full control effect.

SMILES | Giardia kill | ELG1 repair inh | IL1B secr inh | TDP1 cell noCPT | DT40 TDP1 CPT | TDP1 inh
CN1CCN(c2ccc(S(=O)(=O)N3CCCCC3)cc2NC(=O)c2ccc(C#N)cc2)CC1 | 9.2 | -3.8% | 14.5 | 4.0% | -1.8% | 3.2%
Cc1ccc(NC(=O)c2cccc(NC(=O)N3CCSc4ncccc43)c2)cc1F | . | . | . | -24.8% | -18.6% | 5.6%
CCOc1ccc2[nH]cc(C(=O)NCc3ccccc3)c(=O)c2c1 | 31.5 | ? | -9.8 | 20.6µM* | 16.4µM* | 1.4%
CC(=O)Nc1ccc(S(=O)(=O)N2CCC(c3nc4ccc(C)cc4[nH]3)CC2)cc1 | 20.1 | ? | -16.0 | ? | ? | 4.2%
CN(C(=O)Cn1cc(S(=O)(=O)Cc2ccccc2Cl)c2ccccc21)c1ccccc1 | . | . | . | 20.6µM* | 20.6µM* | 3.7%
CC(C)C[C@H](NC(=O)c1nc[nH]c1C(=O)NCCCCCNC(=O)OC(C)(C)C)C(=O)OC(C)(C)C | -26.9 | ? | -2.8 | 18.4µM* | ? | 11.5%
CSc1nnc(NC(=O)c2nc(S(=O)(=O)Cc3ccccc3F)ncc2Cl)s1 | -8.4 | ? | -101.3* | -84.5% | 2.91µM* | 2.6%
N=C(N)SCc1cn(-c2ccccc2)nc1-c1ccc(Br)cc1 | 6.8 | 5.9% | -77.4* | 7.31µM* | 9.2µM* | 2.6%
NS(=O)(=O)c1ccc(N=Nc2c(O)ccc3ccccc23)cc1 | -10.2 | -5.8% | -29.4 | ? | -12.7% | 2.5%
CCCC1CCc2[nH]nc(C(=O)NN)c2C1 (centres undefined) | -14.8 | ? | -18.1 | ? | ? | 0.2%
CN(CC(=O)N1CCc2ccccc2C1)c1ccccc1 | 1.0 | -0.1% | -4.5 | -23.7% | -17.4% | .
O=C(CCN1CCOCC1)NNC(=O)c1ccc(Cl)c([N+](=O)[O-])c1 | 6.4 | 8.9% | ? | -2.4% | 2.2% | 3.4%
CC1CCN(C(=O)CSc2nnc(-c3ccc(S(=O)(=O)N4CCOCC4)cc3)n2C)CC1 | -15.5 | -13.9% | 16.3 | -11.8% | -23.2% | 0.0%
O=C1c2ccccc2C(=O)N1CCC#C/C=C1\c2ccccc2C(=O)N1c1ccccc1 | . | . | 42.4 | 20.6µM* | ? | .
NC(Cc1ccc(Cl)cc1)c1csc(Nc2ccc(-c3ccccc3)nn2)n1 (centres undefined) | . | . | -50.2* | -89.8% | 6.51µM* | .
CNS(=O)(=O)c1ccc(Oc2ccc(S(=O)(=O)NC)cc2)cc1 | -7.8 | ? | -6.7 | ? | 14.6µM* | 2.4%
O=C(Nc1ccc(N2CCCC2)c(S(=O)(=O)Nc2cccc(C(F)(F)F)c2)c1)c1cccs1 | 10.8 | ? | ? | 14.6µM* | ? | 1.1%
Cc1cc2ccccc2cn1 | . | . | . | -10.1% | -9.0% | .
CN(C)c1ccc(/C=C/c2sc3ccccc3[n+]2Cc2ccccc2)cc1 | . | . | . | 0.1µM* | 0.112µM* | .
Cc1nc2ccn(Cc3ccco3)c(=O)c2cc1C(=O)N1CCN(c2ccc(F)cc2)CC1 | . | . | . | ? | ? | 13.6%
C[C@H]1C=C2C=C[C@H](C)[C@H](CC[C@@H]3C[C@@H](O)CC(=O)O3)[C@H]2[C@@H](OC(=O)[C@@H](C)CCO)C1 | . | . | . | 26.6µM* | 26.6µM* | 11.9%
CCC(=O)N1CCc2cc(Br)cc(S(=O)(=O)N3CCCC(C(=O)Nc4ccc(OC)cc4OC)C3)c21 (centres undefined) | . | . | . | -16.9% | -2.3% | 1.8%
Cc1ccnc(N2CCC(C(=O)Nc3ccc(Oc4ccccc4)cc3)CC2)n1 | -15.4 | -0.6% | 13.5 | ? | ? | 5.1%
Cc1nc2ccc(NC(=O)c3cccc(S(=O)(=O)N4CC(C)OC(C)C4)c3)cc2s1 (centres undefined) | 1.3 | ? | 10.7 | 11.6µM* | 7.31µM* | 5.1%
CCCN1C(=O)C2(c3ccccc31)c1c(oc3ccccc3c1=O)C(=O)N2CCO (centres undefined) | . | . | . | -3.9% | -28.0% | 1.2%
SMILES | Giardia kill | ELG1 repair inh | IL1B secr inh | TDP1 cell noCPT | DT40 TDP1 CPT | TDP1 inh
Cc1cccc(C(=O)N2CCN(S(=O)(=O)N3CCCCCC3)CC2)c1 | 2.5 | -7.4% | 0.0 | -16.3% | -3.3% | 0.6%[0.0935 µM]
Cc1nc(SCC(=O)Nc2ccc(C)c(Cl)c2)cc(-c2ccccc2)n1 | . | . | . | ? | 23.1µM* | -4.7%
COc1ccc(-n2nnnc2-c2ccc(S(C)(=O)=O)cc2Cl)cc1 | -8.3 | ? | -0.3 | 5.17µM* | ? | .
COc1ccccc1CCC(=O)Nc1nc2ccccc2[nH]1 | 30.8 | ? | -1.0 | 4.11µM* | 5.8µM* | 2.6%
COc1ccc(C2CC(c3ccccc3)=NN2c2ccc(/C=N/NC(=O)c3ccncc3)cc2)cc1 (centres undefined) | 15.6 | ? | 14.7 | ? | ? | 4.8%
Nc1ncc(-c2nnnn2-c2ccc(Cl)cc2)c(-c2ccc(Cl)cc2)n1 | -14.2 | -21.0% | 40.2 | 5.8µM* | 4.61µM* | 3.9%
Cc1ccc(COC(=O)c2cc(S(=O)(=O)N3CCCCC3)ccc2N2CCOCC2)cc1 | -10.8 | ? | -16.1 | 25.9µM* | ? | -3.3%
COc1ccc(CCNC(=O)c2cc(CC(C)C)on2)cc1OC | ? | ? | 10.6 | 16.4µM* | ? | 9.8%
COc1ccc(NCC(=O)Nc2ccc(C#N)cc2)cc1Cl | -1.2 | 25.9µM* | ? | ? | ? | 2.3%
Cc1ccc(NC(=O)CSc2nc3ccccc3c3nc4ccccc4n23)cc1 | 19.5 | 9.7% | 43.7 | 0.581µM* | 0.651µM* | 8.8%
CN(Cc1ccco1)C(=O)CC[C@H]1O[C@@H](n2ccc(=O)[nH]c2=O)[C@H](O)[C@@H]1O | . | . | -12.1 | -2.8% | -14.1% | .
O=C(CSc1nnc(-c2ccccc2Br)o1)N1CCc2ccccc2C1 | 11.9 | -8.5% | -59.7* | ? | ? | 0.0%
CCOc1cc(/C=C2\C(=O)N(CCc3ccc(OC)c(OC)c3)C(C)=C2C(=O)OC)ccc1O | 5.5 | 1.64µM* | ? | 23.1µM* | ? | 5.5%
CC(/C=C/c1ccc2c(c1)OCO2)=N/NC(=O)c1cccnc1 | -7.6 | 15.8% | 2.9 | ? | -30.0% | 5.6%
CC(C)(C)NC(=S)Nc1cccc(C(F)(F)F)c1 | -7.8 | 11.6µM* | -90.4* | 25.9µM* | ? | 4.9%
Cc1cccc(-c2nc(CN3CCCC(C(=O)NC4CCC(C)CC4)C3)c(C)o2)c1 (centres undefined) | 5.7 | ? | 1.3 | 18.4µM* | ? | 4.8%
COCCCN1C(=O)N(c2ccc(F)cc2)C(=O)C1CC(=O)Nc1ccc(OC)cc1 (centres undefined) | 8.1 | 0.5% | 18.2 | -21.4% | 3.5% | .
